# Screening data (PubChem)
# Rows were chosen to be rich in hits. Some 5.4% of all compounds tested hit in one or more screens of this group.
# Calb FLC = C. albicans growth modulation with fluconazole. C. albicans CaCi-2 (fluconazole-resistant clinical isolate) + fluconazole, Alamar Blue growth, 48 h. AID 1979. 300,000 compounds, 0.57% hits. growth inhibition, % (no concentration beside the values);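 active = growth inhibition above about 58% in most replicates, limit read from the data, passing the limit was not always enough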;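 note: all wells also contain fluconazole at 8 µg/ml as a sub-toxic cotreatment; 0% = median of DMSO wells and 100% = median of geldanamycin control wells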
# MPTP block = blocks calcium-induced mitochondrial swelling; isolated mouse mitochondria, Ca2+ swelling absorbance, 30 min; inhibition, % at 10 µM; 360,000 compounds, 1.4% hits; AID 602449;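 active = inhibition of 50% or more, scaled per plate between neutral and stimulator controls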;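 note: 0% = DMSO wells given calcium and 100% = 1 mM EGTA wells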
# SKKanGAS inh = inhibitors of SKKanGAS S. pyogenes growth in kanamycin (SK-promoter or general growth effect); BacTiter-Glo, 6 h; inhibition, % at 7.5 µM; 300,000 compounds, 1.3% hits; AID 1662;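 active = mean replicate score, as percent of positive control median, at least 50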;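 note: strain carries kanamycin resistance gene driven by streptokinase promoter and grows in 40 µg/ml kanamycin; loss of luminescence reflects streptokinase promoter inhibition or plain growth inhibition; 0% = median of DMSO wells and 100% = positive control at its reference dose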
# Mdm2-MdmX inh = inhibitors of human Mdm2/MdmX interaction; O15151+Q00987; SaOS-2 split-luciferase Mdm2/MdmX complementation, luminescence; inhibition, % at 8 µM; 330,000 compounds, 3% hits; AID 485346;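 active = inhibition of at least 50% at 8 µM in the primary screen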
# Target sequence (O15151 whole entry, looked up): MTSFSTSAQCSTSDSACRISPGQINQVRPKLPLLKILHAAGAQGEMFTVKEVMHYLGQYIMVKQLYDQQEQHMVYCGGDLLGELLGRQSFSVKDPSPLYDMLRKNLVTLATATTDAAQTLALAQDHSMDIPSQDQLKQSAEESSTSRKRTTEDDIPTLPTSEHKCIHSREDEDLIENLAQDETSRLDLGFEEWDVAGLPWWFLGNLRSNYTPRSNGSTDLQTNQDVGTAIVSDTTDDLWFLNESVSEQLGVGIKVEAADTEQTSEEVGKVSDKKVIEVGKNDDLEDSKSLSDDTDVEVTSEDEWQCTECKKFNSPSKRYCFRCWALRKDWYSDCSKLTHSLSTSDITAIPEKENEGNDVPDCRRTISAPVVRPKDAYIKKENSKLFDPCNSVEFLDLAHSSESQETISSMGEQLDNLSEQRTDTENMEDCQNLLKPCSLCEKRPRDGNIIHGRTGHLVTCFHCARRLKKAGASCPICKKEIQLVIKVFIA
# Target sequence (Q00987 whole entry, looked up): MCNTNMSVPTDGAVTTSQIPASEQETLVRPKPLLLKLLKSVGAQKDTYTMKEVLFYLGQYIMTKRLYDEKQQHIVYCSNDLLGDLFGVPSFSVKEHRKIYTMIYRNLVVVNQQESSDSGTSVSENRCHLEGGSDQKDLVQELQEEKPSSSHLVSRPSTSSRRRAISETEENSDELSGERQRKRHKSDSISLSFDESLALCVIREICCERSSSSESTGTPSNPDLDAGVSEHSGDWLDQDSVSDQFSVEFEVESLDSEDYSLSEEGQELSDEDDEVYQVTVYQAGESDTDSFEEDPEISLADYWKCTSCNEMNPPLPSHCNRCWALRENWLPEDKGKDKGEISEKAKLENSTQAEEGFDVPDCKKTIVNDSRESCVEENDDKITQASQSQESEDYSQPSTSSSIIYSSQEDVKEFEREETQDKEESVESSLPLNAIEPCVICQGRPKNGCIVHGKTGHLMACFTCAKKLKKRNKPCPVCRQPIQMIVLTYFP
# CSC inhib = blocks cancer stem cells; cancer stem cell-like cells viability, luminescence; 300,000 compounds, 1.1% hits; inhibition, % at 7.5 µM; AID 2717; in the data active = inhibition above about 75%; tested in HMLE shEcad cells
# Beta apoptosis = blocks beta cell apoptosis; INS-1E cytokine-induced death, ATP luminescence, 48 h; percent of positive-control rescue, neutral wells zero; protection from apoptosis, % (no concentration beside the values); 300,000 compounds, 0.8% hits;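 active = Every replicate reaches about 75%, or at least half do and their mean reaches it too, limit read from the data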;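 note: 0% = cytokine-treated negative control wells and 100% = positive control rescue; higher means more ATP so stronger rescue from cytokine killing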
# Mdm2-MdmX conf = human Mdm2/MdmX binding inhibition, confirmed; shares compounds with Mdm2-MdmX inh; luminescent assay; inhibition, % at 8 µM; 10,000 compounds, 55% hits; in the data active = inhibition above about 40%
# FLuc counter = inhibits full-length luciferase, flagging false Mdm2/MdmX hits; shares compounds with Mdm2-MdmX inh; 6,200 compounds, 77% hits; SaOS-2 full-length luciferase counterscreen, luminescence; inhibition, % at 8 µM;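 active = mean inhibition at 8 µM reaching about 37%, which flags the compound as non-specific, limit read from the data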;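 note: p53-null SaOS-2 cells with luciferase driven by a doxycycline-inducible promoter; compound on cells about two nights before reading with doxycycline added after day one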
# An asterisk follows results filed as active; · = not tested or not shown.
SMILES,Calb FLC,MPTP block,SKKanGAS inh,Mdm2-MdmX inh,CSC inhib,Beta apoptosis,Mdm2-MdmX conf,others
CC(C)(C)n1nnnc1C(c1ccnc2ccccc12)N1CCC2(CC1)C(=O)NCN2c1ccccc1 (centres undefined),·,-1,·,·,·,·,·,
O=[N+]([O-])c1cc(F)c(N2CCCCC2)cc1Br,7,1,-2,8,-11,0,·,
CC(=O)N1N=C(c2cccnc2)CC1c1ccccc1O (centres undefined),-10,0,-3,-19,-15,1,·,
CC12CCC3C(CC=C4CC(O)CCC43C)C1C/C(=C\c1cccc(F)c1)C2=O (centres undefined),-1,0,17,60*,31,3,20,
C=C1C(=O)O[C@@H]2C[C@@H](C)[C@H]3C=CC(=O)[C@]3(O)C[C@@H]12,26,0,1,58*,3,2,-8,
CCCCn1c(=O)c(C(=O)Nc2ccc(C)cn2)c(O)c2ccccc21,12,4,6,19,-24,3,·,
Cc1ccc(CN2CCC3CCC(C3)C2)c(O)c1 (centres undefined),·,-2,·,·,·,·,·,
C[C@]12CCC3C(CCC4=CC(O)CC[C@@]43/C=N/O)C1(O)CCC2C1=CC(=O)OC1 (some centres undefined),2,0,1,58*,115*,-3,72*,FLuc counter=19
Clc1cccc(N2Cc3cc(N4CCOCC4)ccc3-n3nncc3C2)c1,·,0,·,·,·,·,·,
O=c1c2ccccc2nc(/C=C/c2ccccc2)n1-c1ccccc1O,-10,1,18,53*,90*,3,24,
CC1(C)CN2C(c3ccc(Cl)cc3)N2C1 (centres undefined),-2,-1,3,-14,-13,-7,·,
COc1ccc2[nH]c(C)c(CCNCc3cc(OC)c(OC)c(OC)c3)c2c1,-3,-3,3,-13,-9,4,·,
CC(C)(O)/C=C/C(=O)[C@](C)(O)C1[C@H](O)C[C@@]2(C)C3CC=C4C(C[C@H](O)[C@@H](O)C4(C)C)[C@]3(C)C(=O)C[C@]12C (some centres undefined),·,0,·,98*,53,52,94*,FLuc counter=7
N#CC(C#N)=C(N)c1cccnc1,-2,1,-6,55*,5,·,-24,
S=C=Nc1ccccn1,-3,-1,5,-8,0,1,·,
CC(=O)O[C@@]12CO[C@@H]1C[C@H](OC1OCC(O)C(O)C1O)[C@@]1(C)C(=O)[C@H](O)C3=C(C)[C@@H](OC(=O)[C@H](O)[C@@H](NC(=O)c4ccccc4)c4ccccc4)C[C@@](O)([C@@H](OC(=O)c4ccccc4)C12)C3(C)C (some centres undefined),-1,-2,2,53*,42,11,39,FLuc counter=59*
CC(N)C(=O)OC(C)(C)Cc1ccc(Cl)cc1 (centres undefined),·,3,·,-42,-5,-1,·,
Cn1ncnc2c(=O)n(C)c(=O)nc1-2,17,1,25,92*,176*,125*,84*,FLuc counter=21
O=C1Nc2cc(C(=O)N3CCC4(CC3)OCCO4)ccc2S/C1=C\c1ccccc1,-14,0,-2,61*,52,17,50*,FLuc counter=66*
COC(=O)C1=C(c2ccc(Cl)c(C(F)(F)F)c2)C[C@@H]2CC[C@H]1N2C(=O)N1CCC(O)(c2ccc(Cl)cc2)CC1,·,-2,·,88*,·,5,16,
O=c1[nH]c(=S)[nH]c(O)c1N=Nc1ccc2c(c1)OCCO2,-5,1,-8,-1,8,35,·,
COc1ccc(CCNC(=O)c2c(N)n(CCN3CCOCC3)c3nc4ccccc4nc23)cc1,-6,-2,50*,76*,42,1,8,
COC(=O)C1=C(c2cccc(OCc3ccccc3)c2)C[C@@H]2CC[C@H]1N2C(=O)NCCCc1ccccc1,·,0,·,45,12,2,·,
O=c1[nH]c(=O)n(CCC2=CCCCC2)c(O)c1C=NC1CCN(Cc2ccccc2)CC1,·,48,·,48,7,0,·,
COc1ccc(CCn2c(O)c(C=NCCN3CCCCC3)c(=O)[nH]c2=O)cc1OC,-8,-1,2,11,0,·,·,
SMILES,Calb FLC,MPTP block,SKKanGAS inh,Mdm2-MdmX inh,CSC inhib,Beta apoptosis,Mdm2-MdmX conf,others
COc1cc2c(cc1O)C[C@H]1c3c(cc(O)c(OC)c3-2)CCN1C,·,-1,·,12,-10,-3,·,
CCc1ccc(CN2CCCC(C(=O)c3sccc3C)C2)o1 (centres undefined),-10,-1,4,14,-11,-4,·,
COc1ccc2c3c1OC1C(=O)CC[C@@]4(O)[C@@H](C2)N(C)CC[C@]314 (some centres undefined),·,0,·,67*,·,·,53*,FLuc counter=21
O=c1[nH]c(O)c(N=Nc2ccc3c(c2)OCCO3)c(=O)[nH]1,14,1,-3,58*,10,5,68*,FLuc counter=78*
CCCCCn1c(=O)c(C(=O)Nc2ccccn2)c(O)c2ccccc21,-1,5,1,54*,20,·,19,
COC(=O)[C@@H]1[C@@H](C(=O)OC)C2(c3ccccc3-c3ccccc32)N(c2ccc(Cl)cc2)N1C#N,-7,-1,0,101*,-10,50,18,
CCCCCn1c(=O)c(C(=O)Nc2ccccc2N)c(O)c2ccccc21,-7,8,2,31,15,19,·,
CNC(=O)c1cccn(Cc2ccc(C(F)(F)F)cc2)c1=O,-5,0,-12,56*,12,10,26,
COc1cc2c(c(OC)c1OC)-c1ccc(O)cc1[C@@H](NC(C)=O)CC2,0,-1,-3,63*,4,59,65*,FLuc counter=107*
COc1ccccc1N1CCN(Cc2ccc(SC)cc2)CC1,-8,-1,16,29,-1,-1,·,
Cc1cc(C)cc(NC2=NCCCS2)c1,-9,4,5,18,-17,1,·,
Nc1c(C(=O)NCCc2ccccc2)c2nc3ccccc3nc2n1CCN1CCOCC1,2,-1,14,54*,·,·,28,
COc1cc2c3cc1Oc1cc(ccc1O)C[C@@H]1c4c(cc(OC)c(O)c4Oc4ccc(cc4)C[C@H]3N(C)CC2)CCN1C,-13,5,-1,92*,7,1,76*,FLuc counter=50*
COc1cc2c3c(c1OC)Oc1ccc(cc1)C[C@H]1c4c(cc(OC)c(OC)c4Oc4ccc(cc4)C[C@@H]3N(C)CC2)CCN1C,·,5,·,100*,·,·,74*,FLuc counter=35
